Source: PubChem BioAssay (National Center for Advancing Translational Sciences (NCATS))
This is one part of a sample in which hits are shown more often than they occur.
GALK inh – inhibitors of human galactokinase; Potency, µM (doses to about 57.5 µM), hits mostly inhibitors; actives 0.007% (n = 270,000); P51570; Purified GALK, Kinase-Glo residual ATP luminescence
Target sequence (P51570 whole entry, looked up): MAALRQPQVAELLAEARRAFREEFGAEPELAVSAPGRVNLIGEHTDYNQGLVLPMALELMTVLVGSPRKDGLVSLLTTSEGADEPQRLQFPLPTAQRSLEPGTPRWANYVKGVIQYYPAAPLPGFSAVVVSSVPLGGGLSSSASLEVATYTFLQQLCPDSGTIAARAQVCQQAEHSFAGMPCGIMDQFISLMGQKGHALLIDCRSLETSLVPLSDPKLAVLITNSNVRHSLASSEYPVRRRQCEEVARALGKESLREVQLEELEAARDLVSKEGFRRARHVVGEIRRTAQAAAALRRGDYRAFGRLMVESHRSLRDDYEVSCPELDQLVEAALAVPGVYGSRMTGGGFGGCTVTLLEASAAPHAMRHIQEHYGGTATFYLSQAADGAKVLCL
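Human GALK (5 nM) with 35 uM ATP and 100 uM galactose in 20 mM HEPES pH 8.0, 5 mM MgCl2, 60 mM NaCl, 1 mM DTT, 0.01% BSA. After 1 h at room temperature, leftover ATP was read by Kinase-Glo Plus luminescence.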
Six1-Eya2 blk – Six1/Eya2 interaction inhibition | AID 651725 | activity change, % (no concentration beside the values) | actives 0.56% (n = 360,000) | AlphaScreen GST-Six1/His-Eya2 binding, biochemical; stronger effect = lower value; in the data active means activity change below about -65%; inconclusive means mostly about -30% to -63%
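Six1/Eya2 binding was read as AlphaScreen signal after compounds were pinned into GST-Six1 plus His-tagged Eya2 (5X stock 250/500 nM) in pH 8.0 Tris/NaCl/TCEP buffer, beads added, then incubated 1 h, 37 C, dark.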
Eya2 inh – blocks the phosphatase activity of human Eya2; recombinant Eya2, OMFP fluorescence dephosphorylation (OMFP is methylfluorescein phosphate); Potency, µM (top dose mostly 76.9 µM), hits mostly inhibitors; actives 0.006% (n = 330,000); AID 488837
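Eya2 (0.2 uM) preincubated 10 min at ambient with compound, then OMFP substrate added at 50 uM; 10 min reaction in 50 mM HEPES pH 7.5, 50 mM NaCl, 5 uM MgCl2, 0.05% BSA, 1 mM DTT. Fluorescence read at Ex 485/Em 525 nm.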
KDM4E inh – JMJD2E (human) inhibition | B2RXH2 | actives 1.6% (n = 230,000) | Potency, µM (doses to about 57.1 µM), actives largely listed as inhibitors | JMJD2E catalytic domain, FDH-coupled NADH fluorescence (FDH is formaldehyde dehydrogenase); further: nearly all actives have a fitted effect of over 50% in size
CtBP-E1A blk – CtBP/E1A binding inhibition | AlphaScreen GST-E1A/His-CtBP binding, 1536-well; stronger effect = lower value | activity change, % (no concentration beside the values) | actives 0.49% (n = 340,000); in the data active means activity change below about -65%; inconclusive means mostly about -30% to -63%
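AlphaScreen with 125 nM GST-E1A and 125 nM His-CtBP (5X stocks) in Tris pH 8.0, 300 mM NaCl, BSA, Tween 20, TCEP. Compounds preincubated 2 h at 37 deg C, then glutathione donor/nickel acceptor beads added for 1 h at 37 deg C in dark.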
Anesthetic bind – candidate novel general anesthetic via apoferritin binding; P02791; apoferritin/1-aminoanthracene competitive binding, fluorescence; Potency, µM (highest dose often 77.5 µM), most hits filed as inhibitors; actives 0.074% (n = 350,000); further: nearly all actives have a fitted effect of over 20% in size
Target sequence (P02791 2-175 limits assumed): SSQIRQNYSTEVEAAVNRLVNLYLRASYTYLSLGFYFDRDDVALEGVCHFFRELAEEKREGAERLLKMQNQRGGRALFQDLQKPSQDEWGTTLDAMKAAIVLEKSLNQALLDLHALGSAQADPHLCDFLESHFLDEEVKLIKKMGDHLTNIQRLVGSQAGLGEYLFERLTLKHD
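In PBS, apoferritin at 10 uM is loaded with 1-AMA from a 50% saturated solution. After 10 min of compound exposure at ambient temperature, reduced 535 nm fluorescence indicates probe displacement.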
A number is an active result; 0 = inactive; ? = inconclusive; - = no result shown; ! = repeats disagree; [ ] = dose if it differs, or a comment. Unless noted, the call rests on the fitted dose curve; in most records, active means well fitted curve in the direction sought with a large enough effect; inconclusive means small, poorly fitted or top-dose-only effect, or another doubt; inactive means no such curve, though single readings can be large; an effect the other way counts as inactive or inconclusive.

SMILES	GALK inh	Six1-Eya2 blk	Eya2 inh	KDM4E inh	CtBP-E1A blk	Anesthetic bind
COc1cccc(/C=N/NC(=O)c2cnccn2)c1O	0	-92	0	11µM	-65	0
COc1cc(C(=O)NCc2nnc(SCC(=O)Nc3cc(C)on3)o2)cc(OC)c1OC	0	0	0	0	0	0
O=c1c(O)cccc2cc(O)c(O)c(O)c12	-	?	0	4µM	-	0
CC1(OC(=O)C2CCCC2)C(=O)C=C2C=C3CCCN3C=C2C1=O (stereo not given)	-	-	-	0[11.4 µM]	-	-
CC(C)c1ccc(OCc2ccc(C(=O)N(C)C)o2)cc1	0	0	0	-	0	0
COc1cc2nc(N3CCCN(C)CC3)nc(NC3CCN(Cc4ccccc4)CC3)c2cc1OC	-	-	0	-	-	-
COc1ccc(CNC(=O)c2c(O)c3cccc4c3n(c2=O)CCC4)cc1OC	0	0	0	0	0	0
O=[N+]([O-])c1cc(Cl)cc(/C=N/NC(=S)Nc2ccc(S(=O)(=O)N3CCOCC3)cc2)c1O	0	-91	0	25µM	-98	?
Oc1c(Cl)cc(Cl)c2cccnc12	0	-90.4	0	14.1µM	-90.3	0
O=C(Oc1ccc(Cl)c2cccnc12)c1cccnc1	0	-92.6	0	-	-82.1	0
Cc1c(C#N)c(O)[nH]c(=O)c1N=Nc1ccc(Br)cc1C(=O)O	-	-70.9	0	-	-88.6	0
CC(=O)OCC1OC(Sc2cccc3cccnc23)C(OC(C)=O)C(OC(C)=O)C1OC(C)=O (stereo not given)	0	-85.2	0	?	-85.3	0
COc1ccc(C(=O)NC(=S)NNC(=O)c2ccco2)cc1	0	0	0	-	0	0
CC/C(=N\NC(=O)CSCc1ccc(Cl)cc1)c1ccc2c(c1)OCCO2	0	0	0	0	0	17.8µM
Cc1ccc(C)c(NC(=S)c2ccccn2)c1	0	?	0	0	-67.3	0
NC(=S)N/N=C/c1ncc(C(F)(F)F)cc1Cl	0	-84.8	0	?	-85.0	0
COc1ccc(-c2nc(C)c(CCNC(=O)C(=O)Nc3ccccc3OC)s2)cc1	-	-	-	-	-	0
CCOC(=O)Cc1c(C)nc2c(-c3ccccc3)c(C)[nH]n2c1=O	0	0	0	?	0	0
C=CCC(C)(O)c1ccc(OC)cc1 (stereo not given)	-	-	-	0	-	-
Cc1cc(C)cc(NC(=S)NC(=O)C2CC2)c1	0	0	0	-	0	0
CC[C@H](C)[C@H](NC(=O)[C@@H](NC(=O)[C@@H](CC(=O)NO)Cc1ccccc1)[C@@H](C)CC)C(=O)O	-	-	-	-	-	0
O=C(O)c1ccc(-c2ccc3cc(C45CC6CC(CC(C6)C4)C5)c(O)cc3c2)cc1	-	-	-	-	-	0
CCCn1c(-c2ccc(F)cc2)nc2c(NCCN(CC)CC)nc(C)nc21	-	-	-	?	-	0
C[N+](C)(C)CCCNC(=O)c1ccc(/C=N/O)nc1	0	-69	0	0	?	0
Cc1cc(C(=O)N/N=C/c2ccc(O)c([N+](=O)[O-])c2)n[nH]1	0	0	0	0	0	0
SMILES	GALK inh	Six1-Eya2 blk	Eya2 inh	KDM4E inh	CtBP-E1A blk	Anesthetic bind
Cc1ccc(C(=O)N/N=C/c2cccc(OC(=O)/C=C/c3ccco3)c2)cn1	0	0	0	0	-	0
COc1ccccc1NC(=O)c1cc2c(CO)cnc(C)c2oc1=Nc1cc(OC)c(OC)c(OC)c1	-	0	0	-	0	0
O=C(O)CC(C(=O)O)N1C(=O)/C(=C/c2ccc(-c3nc4ccccc4s3)o2)SC1=S (stereo not given)	0	-77	0	2.8µM	?	0
Cc1cc(-c2ccccc2)n[nH]1	0	0	0	0	0	0
Cn1nc(C(=O)Nc2ccc3c(c2)OCO3)c2ccccc2c1=O	0	?	0	-	-85.9	0
Cc1cc(NC(=O)CSc2ccc3nnc(-c4cccs4)n3n2)no1	0	?	0	0	-68	0
Cc1cc(=O)cc2oc3cc(N)c(-c4c(C)cc(O)cc4O)c(C)c3nc1-2	-	-	-	8.91µM	-	-
S=c1nc(-c2ccccc2Br)[nH][nH]1	0	0	0	14µM	0	0
N=c1ccn2c(n1)O[C@H]1[C@@H](O)[C@@H](CO)O[C@H]12	-	-	-	0	-	-
N[C@H](C(=O)O)c1nn[nH]n1	-	-	-	20µM	-	-
O=C(O)c1ncn(Cc2ccccc2)c1C(=O)O	0	-69	0	0	?	0
CCc1nnc(SCC(=O)Nc2ccc(Cl)cc2F)c2cc3occc3n12	-	-	-	-	-	0
CCOC(=O)c1c(C)oc2c1c1c(c3ccccc32)OCN(Cc2cccnc2)C1	0	0	0	?	0	0
O=C(NN1C(=O)/C(=C/C=C/c2ccco2)SC1=S)c1ccccc1O	0	-72	0	13µM	?	0
C(=NNc1ccc2ccccc2n1)c1ccccn1	-	-69.0	-	-	-69.0	-
O=C(CNCc1ccccn1)N1CCc2ccccc2C1	0	-89	0	?	-95	0
Cc1ccc(N=Nc2ccc3ccccc3c2O)cc1	0	-88	0	-	0	0
O=C(CNc1cccc2ccccc12)N/N=C/c1ccc(OC(=O)/C=C/c2ccco2)cc1	0	?	0	0	-79.3	0
CCN(CC)c1ccc(N=Nc2ncn[nH]2)cc1	0	-68.8	0	14.1µM	-73.9	?
